The full list was thinned out, with hits kept by preference.
Integrin act MD: activators of alpha7 integrin expression for muscular dystrophy | Potency, µM (doses to about 38.3 µM), for inactives: at the highest dose activation, usual class: activators | alpha7betagal myoblasts, beta-gal FDG fluorescence, 48 h | 350,000 compounds, 0.064% hits | AID 624291;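 also: 100% = response of the positive control SU9516; nearly all actives have a fitted effect of over 60% in size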
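Alpha7betagal+/- myoblasts (passage 13) were plated 16-24 hr, then exposed to compounds (1:260 dilution of DMSO stock) for 48 hours at 37C. After MPER lysis, β-galactosidase reporter activity was read as FDG fluorescence (ex 480/em 540) after 30 minutes.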
USP2a inh: inhibitors of human ubiquitin-specific protease USP2a; O75604; USP2 core, Ub-CHOP2 coupled fluorogenic reporter, 485/531; Potency, µM (doses to about 38.3 µM), for the others: at the top dose activity change, negative = inhibition, hits mostly inhibitors; 330,000 compounds, 0.01% hits;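 also: plate controls were DMSO wells for no effect and full inhibition by NEM control for full effect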
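Deubiquitinase activity read as fluorescence (485/531 nm) after Ub-CHOP2 cleavage activates the enterokinase reporter on its substrate; USP2 core 10nM, Ub-CHOP2 and substrate 25nM each, 30min compound preincubation then 60min RT; data normalized to NEM, curves fitted.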
p53 reactivator: restores transcriptional activity of mutant p53 | H1299 p53-A138V BP100-luciferase reporter, luminescence, 24 h | Potency, µM (titrated, usually from 92.2 µM), for the others: at the highest dose activity change, positive = activation, actives largely listed as activators | 320,000 compounds, 0.063% hits | AID 504706; also: % of control where 0% means no effect; nearly all actives have a fitted effect of over 45% in size
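p53-null H1299 cells stably carrying temperature-sensitive p53-A138V and a BP100-luciferase reporter were pinned with compounds (4-point, 1:5 series) and held 24 hrs at 37 deg C. Luminescence was read 10 min after detection reagent.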
ClpP mod: qHTS Assay for Activators of ClpP; 340,000 compounds, 1.9% hits; ATP-dependent Clp protease proteolytic subunit (Bacillus subtilis (strain 168)), P80244; Potency, µM (highest dose often 57.5 µM), for the others: at the highest dose activity change, negative = active; purified B. subtilis ClpP, FRET peptide cleavage, 20 min; AID 651965, 2013; active = well fitted falling curve with a large enough effect; inconclusive = small, poorly fitted or top-dose-only effect; inactive = no such curve, though single readings can be large or run the other way; also: the source files actives as falling curves though it sought activators and does not explain the sign; nearly all actives have a fitted effect of over 65% in size
Target sequence (P80244 whole entry, looked up): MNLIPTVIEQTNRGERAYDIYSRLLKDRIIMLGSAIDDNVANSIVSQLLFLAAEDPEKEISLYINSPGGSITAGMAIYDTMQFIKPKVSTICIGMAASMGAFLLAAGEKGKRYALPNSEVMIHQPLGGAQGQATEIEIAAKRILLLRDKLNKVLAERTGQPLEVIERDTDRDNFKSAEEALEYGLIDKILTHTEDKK
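Purified B. subtilis ClpP, 10 microg/mL final in Tris/HCl pH8 with KCl, BSA, glycerol and Tween-20, cleaved an Abz/nitrotyrosine-quenched decapeptide. Fluorescence (ex 320, em 430) was read at 0 and 20 min at room temperature. Delta was normalized to 5.8 microM ADEP and DMSO/no-enzyme controls.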
Eya2 inh: inhibitors of human Eya2 phosphatase activity. recombinant Eya2, OMFP fluorescence dephosphorylation (OMFP is methylfluorescein phosphate). Potency, µM (top dose mostly 76.9 µM), for inactives: at the highest dose activity, negative = inhibition, usual class: inhibitors. 330,000 compounds, 0.006% hits. AID 488837; also: % is scaled to controls: 0 for no effect and ±100 for the full control effect
Target sequence (O00167 whole entry, looked up): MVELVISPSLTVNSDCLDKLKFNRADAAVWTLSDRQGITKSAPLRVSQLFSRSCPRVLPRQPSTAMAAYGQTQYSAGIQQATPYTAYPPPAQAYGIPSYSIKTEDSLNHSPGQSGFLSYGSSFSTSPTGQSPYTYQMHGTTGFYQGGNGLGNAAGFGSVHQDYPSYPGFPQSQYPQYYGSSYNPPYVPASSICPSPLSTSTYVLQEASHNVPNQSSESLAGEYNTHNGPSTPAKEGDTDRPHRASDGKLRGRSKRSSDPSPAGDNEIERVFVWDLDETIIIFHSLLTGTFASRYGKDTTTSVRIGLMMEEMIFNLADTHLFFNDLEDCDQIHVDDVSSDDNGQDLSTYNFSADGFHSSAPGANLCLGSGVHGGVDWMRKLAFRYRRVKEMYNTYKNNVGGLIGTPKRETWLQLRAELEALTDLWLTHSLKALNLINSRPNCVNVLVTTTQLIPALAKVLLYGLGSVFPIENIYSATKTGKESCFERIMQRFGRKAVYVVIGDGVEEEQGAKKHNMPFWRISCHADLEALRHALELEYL
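Eya2 protein (added as 0.2 uM solution) was preincubated with compound for 10 min at ambient temperature in 50 mM HEPES pH 7.5, 50 mM NaCl, 5 uM MgCl2, 0.05% BSA, 1 mM DTT. OMFP (added at 50 uM) then reacted 10 min; fluorescence read at 485/525 nm.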
Mm-Cpn inhibitor: M. maripaludis TRiC chaperonin inhibition | purified Mm-Cpn ATPase, ADP Transcreener TR-FRET | Potency, µM (series often up to 76.9 µM), inactives show at the top dose activity, negative = inhibition, usual class: inhibitors | 330,000 compounds, 0.031% hits; also: % is scaled to controls: 0 for no effect and ±100 for the full control effect; nearly all actives have a fitted effect of over 80% in size
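Purified archaeal chaperonin (25 nM final) was preincubated with compound for 10 min at 37°C, then ATP (10 uM final) was added for 30 min at 37°C in Tris pH 7.4/KCl/MgCl2/DTT buffer. ADP was quantified by HTRF Transcreener TR-FRET.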
An asterisk follows results filed as active; ? = inconclusive; / = no result shown; ! = not active in a repeat; [ ] = remark or other dose. Unless noted, calls follow the shape of the dose curve; as a rule, active = well fitted curve in the direction sought with a large enough effect; inconclusive = small, poorly fitted or top-dose-only effect, or another doubt; inactive = no such curve, though single readings can be large; an effect the other way counts as inactive or inconclusive. Potency is read from the fitted curve at half-maximal effect.

SMILES	Integrin act MD	USP2a inh	p53 reactivator	ClpP mod	Eya2 inh	Mm-Cpn inhibitor
CC(=O)N1CCN(c2nc(CC(C)C)c3c(c2C#N)CCC3)CC1	9%	-10%	-7%	-2%	-6%	-2%
Fc1ccc(Nc2nc3nonc3nc2Nc2cccc(C(F)(F)F)c2)cc1	/	/	/	-1%	/	/
COc1ccccc1OCC(=O)N(Cc1ccco1)Cc1ccccc1F	/	/	/	-1%	/	/
CN(C)S(=O)(=O)c1cccc(-c2cn3cc(Cl)ccc3n2)c1	3%[7.66 µM]	-3%	3%	28µM*	-20%	-1%
CCOC(=O)c1ccc(COC(=O)CCc2nc3ccccc3[nH]c2=O)o1	-35%	5%	2%	32µM*	1%	2%
O=C(CSc1nnc(-c2ccco2)n1Cc1ccccc1)c1ccccc1	-9%	1%	17%	-3%	8%	1%
CCC(=O)N(CCc1ccccc1)Cc1cc2cc3c(cc2[nH]c1=O)OCO3	19%	-4%	-1%	14µM*	4%	-1%
O=C(Cc1csc2ccccc12)NCc1cccc(Br)c1	/	/	/	-4%	/	/
CCCCN(CCC(=O)O)c1ccc(/C=C/c2ccnc3ccccc23)cc1	/	/	/	2%	/	/
O=C(Nc1ccccc1Cl)N1CCN(c2ccccn2)CC1	9%	0%	6%	22µM*	-1%	1%
COc1ccc(C)cc1N(C)C(=O)c1sc2nc3n(c(=O)c2c1C)CCCCC3	/	/	/	0%	/	/
O=C(CNC(=O)c1ccccc1F)OCC(=O)N1CCCCC1	-7%	2%	11%	25µM*	-5%	0%
Cn1c2ccc(F)cc2c2ncn(Cc3ccccn3)c(=O)c21	23%	12%	-4%	0%	?	-1%
CCOC(=O)c1nn(-c2ccc(OCC)cc2)c2nc(CC(C)C)c(C#N)c(=O)n12	39%[7.66 µM]	1%	-1%	22µM*	2%	0%
CCCCn1c(=O)n(C)c(=O)c2c3c(sc21)COC(C)(C)C3	-22%	-3%	-3%	28µM*	-12%	-1%
COc1cc2c(NC3CCN(C)CC3)nc(N3CCCN(C)CC3)nc2cc1OCCCN1CCCCC1	/	/	/	3%	/	/
O=C(COC(=O)c1cc(S(=O)(=O)N2CCOCC2)ccc1O)NCC1CCCO1 (centres undefined)	-3%	2%	-9%	35µM*	26%	1%
COc1ccc2c(c1)C=C/C2=C\c1ccc(N(C)C)cc1	/	/	/	1%	/	/
Cc1cccc(-n2nc([N+](=O)[O-])c(=NC3CCN(Cc4ccccc4)CC3)n2O)c1	4%	0%	14µM*	1%	-6%	1%
N#Cc1nc(-c2ccc(COc3ccccc3)o2)oc1N1CCN(c2ccccc2)CC1	/	/	/	16µM*	/	/
O=[N+]([O-])c1ccccc1S(=O)(=O)NCc1ccccn1	/	/	/	-3%	/	/
COc1ccc(C2C(C#N)=C(N)Oc3c2sc2nc(C)cc(C)c32)cc1 (centres undefined)	-6%	9%	?	28µM*	22%	-1%
CCOC(=O)c1cc(-c2cccc(C(F)(F)F)c2)nc2nc(SC)[nH]c(=O)c12	-9%	2%	2%	0%	0%	-3%
Cc1cccn2c(=O)c3cc(C#N)c(=O)n(Cc4cccnc4)c3nc12	-14%	1%	1%	2.8µM*	0%	-24%
O=C(O)CCN1C(=O)c2ccc(NC(=O)c3cccs3)cc2C1=O	-15%	1%	-9%	32µM*	-5%	-1%
SMILES	Integrin act MD	USP2a inh	p53 reactivator	ClpP mod	Eya2 inh	Mm-Cpn inhibitor
Cc1ccc(NC(=O)Cn2c(=O)n(Cc3ccc(C(=O)NCc4ccc5c(c4)OCO5)cc3)c(=O)c3ccccc32)cc1	/	/	/	22µM*	/	/
Nc1ccccc1OCCOCCOc1ccccc1N	23%	-2%	11%	22µM*	-9%	0%
Cc1ccc(NC(=O)C(C)c2cccc(C(=O)c3ccccc3)c2)cc1O (centres undefined)	-18%	-1%	5%	20µM*	-3%	3%
CCS(=O)(=O)N1CCC(C(=O)Oc2ccccc2Br)CC1	-5%	0%	/	28µM*	1%	1%
COc1ccc(OC)c(-n2c(-c3ccc(S(C)(=O)=O)cc3)cc(C=O)c2C)c1	-12%	-1%	1%	-24%	10%	-2%
Cc1ccc(OC(=O)COc2ccccc2)c(-n2nc3ccccc3n2)c1	16%	-2%	?	32µM*	14%	0%
CCOC(=O)c1nn(-c2ccc(Cl)cc2)c2nc(-c3ccc(C)cc3)c(C#N)c(=O)n12	-33%	4%	9%	25µM*	-12%	-3%
O=c1[nH]c2cc3c(cc2cc1CN(Cc1cccnc1)Cc1nnnn1Cc1ccco1)OCCO3	10%[7.66 µM]	3%	-9%	14µM*	-11%	0%
COc1ccc(-c2ccc(C(=O)Nc3cccc(N(C)C)c3)c3occc23)c(C)c1	/	/	/	28µM*	/	/
Cc1cc(C)cc(NC(=O)Cn2c(-c3ccccc3Cl)nc3ccccc32)c1	-8%	-2%	22%	28µM*	4%	2%
CN1C(=O)c2cccc3c(Br)ccc(c23)C1=O	18%	/	/	1%	/	/
CCCCNc1c(-c2ccc(OC)c(SC(C)CC)c2)nc2cc(C)ccn12 (centres undefined)	-46%	-12%	7%	27µM*!	23%	-6%
COCCn1cc(C(=O)NCCCN2CCC(C)CC2)c2c3ccccc3n(C)c2c1=O	-8%	4%	-6%	32µM*	6%	-2%
O=C1/C(=C/c2ccc([N+](=O)[O-])cc2)CCc2ccccc21	/	-14%	11µM*	/	-4%	-1%
COc1ccc(CNc2nc(N)nc3nc[nH]c23)cc1	/	/	/	-2%	/	/
COC(=O)C1=C(C)NC(C)=C(C(=O)OC)C1c1ccc(OC(=O)c2ccco2)cc1	19%	-3%	-22%	18µM*	0%	-2%
Cc1cccc(CCNC(=O)CCc2c(C)nc3c(c(C)nn3-c3ccccc3)c2C)c1	/	/	/	32µM*	/	/
Cc1cccc(C(=O)Nc2cccc(C(=O)OCc3cc(=O)n4nc(C5CC5)sc4n3)c2)c1	/	/	/	-3%	/	/
CC(=O)Nc1ccc2nc(NC(=O)COc3ccccc3C)sc2c1	-12%	2%	2%	-1%	5%	-6%
CCCN(C(=O)c1cc2c(s1)-c1ccccc1OC2)c1ccccc1F	/	/	/	4%	/	/
COc1ccc(/C=N/NC(=S)Nc2ccccc2)cc1COc1ccc(F)cc1F	4%	-4%	-10%	35µM*	-3%	-6%

High-throughput results from PubChem BioAssay.
